Measured values as given in PubChem BioAssay (NCI).
“And” between values parts separate entries of the source, which are not always exact repeats. Equal values may be shown once. About 83,000 compounds went through this panel and 20% of them were active in at least one assay; those are over-represented in the sample as a whole.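 Plates (96-well) were seeded with cells, treated with compound at one concentration, and incubated for 48 hours before percent growth was determined.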 The source made the active and inactive calls. Rule for the calls: active = growth percent below 10; inactive = the rest.

Tests used:
Experiment in all cases: NCI-60 one-dose screen, 48 h (100 = growth as untreated, 0 = no growth, -100 = all killed)
Settings in all cases: 10 µM unless noted
[1] = tested on: SR leukemia
[2] = tested on: RPMI-8226 leukemia
[3] = tested on: OVCAR-8 ovarian
[4] = tested on: OVCAR-4 ovarian
[5] = tested on: SK-OV-3 ovarian
[6] = tested on: IGROV1 ovarian
[7] = tested on: OVCAR-3 ovarian
[8] = tested on: HS 578T breast
[9] = tested on: NCI/ADR-RES ovarian
[10] = tested on: T-47D breast
[11] = tested on: BT-549 breast
[12] = tested on: MDA-MB-435 melanoma
[13] = tested on: SW-620 colon
[14] = tested on: MCF7 breast
[15] = tested on: HCT-116 colon
[16] = tested on: HCC-2998 colon
[17] = tested on: KM12 colon

Measured: growth

CCOC(=O)c1cc2c(n1Cc1cc(OC)cc(OC)c1Br)-c1nc(NC(C)=O)sc1CCC2
inactive: [1] 58.9% | [2] 60.5% | [3] 64.9% | [4] 73.4% | [5] 82.1% | [6] 87.5% | [7] 81.4% | [8] 64.6% | [9] 78.6% | [10] 38.5% | [11] 92.9% | [12] 83.9% | [13] 81.3% | [14] 57.6% | [15] 78.2% | [16] 72.7%

C#Cc1cc(C(=O)Nc2ccc(CN3CCN(C)CC3)c(C(F)(F)F)c2)ccc1C
inactive: [1] 58.7% | [2] 59.5% | [3] 77.4% | [4] 72.3% | [5] 93.2% | [6] 75.7% | [7] 86.4% | [8] 64.7% | [9] 82.2% | [10] 79% | [11] 101% | [12] 28.1% | [13] 81.3% | [14] 70.1% | [15] 47.8% | [16] 90.2% | [17] 70.3%

O=Nc1ccc(NO)c2ccccc12
107% (inactive) and -57.8% (active): [12]
98.7% (inactive) and 0.0919% (active): [7]
inactive: [1] 106% and 43.8% | [2] 92.2% and 54.7% | [3] 97.9% and 87% | [4] 92.3% and 35.8% | [5] 94.2% and 106% | [6] 86.1% and 61.5% | [8] 85.4% and 96.3% | [9] 97.5% and 14.5% | [10] 96.9% and 65.8% | [13] 86% and 52.3% | [14] 91.5% and 64.5% | [15] 95% and 39.1% | [16] 120% and 108%

O=C(c1ccc(Nc2nccc(NCCCNc3ccnc4cc(Cl)ccc34)n2)cc1)N1CCCCC1
inactive: [2] 81% | [3] 34% | [4] 48.4% | [5] 66.7% | [6] 39.7% | [7] 37.7% | [8] 84.8% | [9] 92.6% | [10] 54.3% | [11] 64.9% | [12] 34.1% | [13] 26.3% | [14] 23.1% | [15] 26.7% | [16] 26% | [17] 37.5%
active: [1] -2.26%

C=C1CC[C@@H]2[C@](C)(COC(C)=O)[C@H](OC(C)=O)CC[C@@]2(C)[C@@H]1CC(Nc1ccc(S(=O)(=O)Nc2nccs2)cc1)C1=CCOC1=O (stereo not given in full)
active: [1] -5.84% | [2] -13.3% | [3] 4.39% | [7] -70.2% | [9] 9.2% | [11] -23.5% | [12] -8.31% | [13] -72.7% | [14] -21.3% | [15] -30.4% | [17] -0.895%
inactive: [4] 38% | [5] 79.9% | [8] 51.9% | [10] 34.6% | [16] 54.2%

N=C(N)SCc1c2ccccc2c(CSC(=N)N)c2ccccc12
inactive: [2] 46% | [3] 60.7% | [4] 80.6% | [6] 80.6% | [7] 93.5% | [8] 85.5% | [9] 103% | [10] 71.5% | [11] 102% | [12] 74% | [13] 43.1% | [14] 38.3% | [15] 40.4% | [16] 79.5% | [17] 59.7%
active: [1] -11.1%

COc1cc(NC2CCCCC2O)c2nc(-c3ccc(Cl)cc3)ccc2c1 (stereo not given)
inactive: [2] 58.3% and 34.2% | [3] 85.5% and 90.1% | [4] 75.6% and 76.7% | [5] 101% and 105% | [6] 97.2% and 96% | [7] 88.1% and 112% | [8] 85.4% and 138% | [9] 84.5% | [10] 78.5% and 86.5% | [11] 108% and 97.5% | [12] 68.4% and 86.5% | [13] 78.9% and 86.7% | [14] 51.8% and 59.4% | [15] 69.6% and 77.2% | [16] 91.8% and 93% | [17] 54.9% and 68.3%
active: [1] -4.63%

CCCCCCCCCCCCCCCC[N+](C)(C)CCN(Cc1ccc(OC)cc1)c1ncccn1
-76% (active) and 50.2% (inactive): [16]
active: [6] -70.4% | [12] -96.8% | [15] -85.6% and -62.4%
-45.2% (active) and 56.8% (inactive): [1]
inactive: [2] 27.2% | [9] 72.2% and 105% | [14] 20.1% and 47.6%
-86% (active) and 76.9% (inactive): [13]
-100% (active) and 33.6% (inactive): [17]
-5.46% (active) and 42.2% (inactive): [10]
-100% (active) and 45.5% (inactive): [7]
-8.05% (active) and 31.3% (inactive): [4]
-72.8% (active) and 56.4% (inactive): [3]
-72.9% (active) and 84.5% (inactive): [8]
-75% (active) and 61.8% (inactive): [11]
